Test results: PubChem BioAssay (NCI)
This is part of a sample that, as a whole, favours compounds with a hit. Of some 83,000 tested, about 20% had one in any assay.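 A percent growth of 40 corresponds to 60% growth inhibition; 0 means no net growth; -100 means all cells died. Active threshold: below 10.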 Activity calls are given as the source filed them.

How the values were obtained:
Test in all cases: NCI-60 one-dose screen, 48 h (100 = growth as untreated, 0 = no growth, -100 = all killed)
Conditions in all cases: 10 µM unless noted
NCI-H23 lung = system: NCI-H23 lung
NCI-H226 lung = system: NCI-H226 lung
NCI-H322M lung = system: NCI-H322M lung
HOP-62 NSCLC = system: HOP-62 NSCLC
HOP-92 NSCLC = system: HOP-92 NSCLC
NCI-H522 lung = system: NCI-H522 lung
A549/ATCC NSCLC = system: A549/ATCC NSCLC
786-0 renal = system: 786-0 renal
COLO 205 colon = system: COLO 205 colon
DU-145 prostate = system: DU-145 prostate
K-562 leukemia = system: K-562 leukemia
MALME-3M melanoma = system: MALME-3M melanoma
MDA-MB-231 breast = system: MDA-MB-231 breast
RXF 393 renal = system: RXF 393 renal
SF-268 CNS = system: SF-268 CNS
SF-295 CNS = system: SF-295 CNS
SF-539 CNS = system: SF-539 CNS
UACC-257 melanoma = system: UACC-257 melanoma
M14 melanoma = system: M14 melanoma
NCI-H460 lung = system: NCI-H460 lung

Measured: growth

COc1ccc(NC(=O)c2cc(OC)c(OC)c(OC)c2)cc1O
active: NCI-H522 lung -41%
inactive: NCI-H23 lung 52.2% | NCI-H226 lung 99.9% | NCI-H322M lung 68.2% | HOP-62 NSCLC 35.1% | HOP-92 NSCLC 37.4% | A549/ATCC NSCLC 48.6% | 786-0 renal 38.5% | COLO 205 colon 40.4% | DU-145 prostate 36.6% | K-562 leukemia 27.7% | MALME-3M melanoma 46.5% | MDA-MB-231 breast 58.5% | RXF 393 renal 46.4% | SF-268 CNS 44.1% | SF-295 CNS 35.5% | SF-539 CNS 21.5% | UACC-257 melanoma 58.2% | M14 melanoma 36%

C=CCn1cc(-c2nc3ccccc3s2)c2cc(-c3ccc4c5c(cccc35)C(=O)N(CCN3CCNCC3)C4=O)ccc21
active: K-562 leukemia -51.9%
inactive: NCI-H23 lung 86.3% | NCI-H226 lung 63.9% | NCI-H322M lung 97.5% | HOP-62 NSCLC 82.7% | HOP-92 NSCLC 72.1% | NCI-H522 lung 92.4% | A549/ATCC NSCLC 85% | COLO 205 colon 107% | DU-145 prostate 101% | MALME-3M melanoma 55.2% | MDA-MB-231 breast 60.5% | RXF 393 renal 93.2% | SF-268 CNS 89.9% | SF-295 CNS 101% | SF-539 CNS 91.1% | UACC-257 melanoma 102% | M14 melanoma 82%

CCOC(=O)c1c(/N=C2\SC(=O)/C(=C\C(=O)OC)N2NC)sc2c1CCN(C(=O)OCC)C2
inactive: NCI-H23 lung 96.4% | NCI-H226 lung 99% | NCI-H322M lung 97.8% | HOP-62 NSCLC 99.2% | HOP-92 NSCLC 90.6% | NCI-H522 lung 94.7% | A549/ATCC NSCLC 98.8% | COLO 205 colon 109% | DU-145 prostate 101% | K-562 leukemia 99.9% | MALME-3M melanoma 101% | MDA-MB-231 breast 100% | RXF 393 renal 106% | SF-268 CNS 96.2% | SF-295 CNS 98.7% | SF-539 CNS 96.9% | UACC-257 melanoma 101% | M14 melanoma 91.7%

NC1=C(/C(N)=N/O)C(c2ccccc2)c2ccc3ccccc3c2O1 (stereo not given)
inactive: NCI-H23 lung 28.7% | NCI-H322M lung 40% | HOP-62 NSCLC 26.2% | A549/ATCC NSCLC 21.2% | 786-0 renal 29% | K-562 leukemia 13.2% | MALME-3M melanoma 46.4% | SF-268 CNS 33% | UACC-257 melanoma 46.7% | M14 melanoma 11.7%
active: NCI-H226 lung 1.84% | NCI-H522 lung 5.81% | COLO 205 colon -5.32% | DU-145 prostate 9% | MDA-MB-231 breast 8.69% | RXF 393 renal -14.1% | SF-295 CNS -0.153% | SF-539 CNS -32.4%

C=COC(=O)CCCCCCCCC
inactive: NCI-H23 lung 108% | NCI-H226 lung 107% | NCI-H322M lung 102% | HOP-62 NSCLC 120% | HOP-92 NSCLC 99% | NCI-H522 lung 85.9% | A549/ATCC NSCLC 108% | 786-0 renal 102% | COLO 205 colon 111% | DU-145 prostate 114% | MALME-3M melanoma 104% | MDA-MB-231 breast 102% | RXF 393 renal 106% | SF-268 CNS 101% | SF-295 CNS 115% | SF-539 CNS 113% | UACC-257 melanoma 107% | M14 melanoma 108%

CCCCCCCCCCCCCCCCNC(=O)OC(C)C
inactive: NCI-H23 lung 54.1% | NCI-H226 lung 69.1% | HOP-62 NSCLC 40.5% | HOP-92 NSCLC 53% | A549/ATCC NSCLC 10.3% | 786-0 renal 83.9% | MALME-3M melanoma 81.2% | MDA-MB-231 breast 23.8% | RXF 393 renal 80.1% | SF-268 CNS 64.9% | SF-295 CNS 20.8% | UACC-257 melanoma 95.8% | M14 melanoma 35.7%
active: NCI-H322M lung -20.9% | NCI-H522 lung -54.3% | COLO 205 colon -29.6% | DU-145 prostate -23.3% | K-562 leukemia 8%

O=C1NN(C(=O)c2ccc(Cl)cc2)C(c2ccccc2)=N/C1=C\c1ccc(F)cc1
inactive: NCI-H23 lung 84% | NCI-H226 lung 92.1% | NCI-H322M lung 89.7% | HOP-62 NSCLC 99.1% | HOP-92 NSCLC 83.5% | NCI-H522 lung 96.5% | A549/ATCC NSCLC 87.5% | 786-0 renal 76.5% | COLO 205 colon 109% | DU-145 prostate 112% | K-562 leukemia 83.2% | MALME-3M melanoma 85.6% | MDA-MB-231 breast 68% | RXF 393 renal 84.2% | SF-268 CNS 105% | SF-295 CNS 72.9% | SF-539 CNS 84.8% | UACC-257 melanoma 102% | M14 melanoma 86.2%

O=C(Nc1cccc(-n2cc(-c3ccncc3)c(-c3ccc(Cl)c(O)c3)n2)c1)Nc1ccc(Cl)c(C(F)(F)F)c1
active: NCI-H23 lung -25.8% | NCI-H226 lung 3.43% | HOP-62 NSCLC -17% | HOP-92 NSCLC -30.7% | NCI-H522 lung -30% | A549/ATCC NSCLC -21.3% | 786-0 renal 4.7% | COLO 205 colon -60.2% | DU-145 prostate -17% | K-562 leukemia -20.8% | MALME-3M melanoma -16.6% | MDA-MB-231 breast -36.4% | RXF 393 renal -76% | SF-268 CNS -34.5% | SF-539 CNS -26.1% | UACC-257 melanoma -54% | M14 melanoma -25.5%
inactive: NCI-H322M lung 24.7%

COc1cc2c(cc1OCCCN1CCN(CCCn3c4ccccc4c4ccccc43)CC1)N=C[C@@H]1CCCN1C2=O
active: NCI-H23 lung -30.6% | NCI-H226 lung -80.4% | NCI-H322M lung -65.5% | HOP-62 NSCLC -66% | HOP-92 NSCLC -80.5% | NCI-H522 lung -26.6% | A549/ATCC NSCLC -37.5% | 786-0 renal -70.3% | COLO 205 colon -98.8% | DU-145 prostate -85.9% | K-562 leukemia -50.1% | MALME-3M melanoma -82.5% | MDA-MB-231 breast -69.3% | RXF 393 renal -78.3% | SF-268 CNS -87.8% | SF-295 CNS -92.3% | SF-539 CNS -91.3% | UACC-257 melanoma -70.3%

CCCCOc1ccc(/C=C2/SC(N3CCOCC3)=NC2=O)cc1OCC
inactive: NCI-H23 lung 98.6% | NCI-H226 lung 92% | NCI-H322M lung 94.3% | HOP-62 NSCLC 104% | NCI-H460 lung 99.5% | NCI-H522 lung 75% | A549/ATCC NSCLC 96% | COLO 205 colon 113% | DU-145 prostate 99.4% | K-562 leukemia 86.4% | MALME-3M melanoma 93.1% | MDA-MB-231 breast 83.8% | RXF 393 renal 94.6% | SF-268 CNS 99.2% | SF-295 CNS 100% | SF-539 CNS 86.4% | UACC-257 melanoma 108% | M14 melanoma 91.8%

COc1ccc(Cn2cc3c(c2-c2cc(OC)c(OC)c(OC)c2)CCc2cnoc2-3)cc1
inactive: NCI-H23 lung 22.8% | NCI-H226 lung 19.8% | NCI-H322M lung 35.8% | HOP-62 NSCLC 64.2% | HOP-92 NSCLC 77.1% | NCI-H522 lung 24.7% | A549/ATCC NSCLC 25.2% | 786-0 renal 36.3% | DU-145 prostate 20.2% | K-562 leukemia 14.6% | MDA-MB-231 breast 14% | RXF 393 renal 17.1% | SF-268 CNS 40.9% | UACC-257 melanoma 67.6%
active: COLO 205 colon -27.7% | SF-295 CNS 1.12% | SF-539 CNS 2.64% | M14 melanoma 7.62%

O=C(Nc1ccncc1)C(=O)c1cn(S(=O)(=O)c2ccc(Br)cc2)c2ccccc12
inactive: NCI-H23 lung 46.9% | NCI-H226 lung 77.8% | NCI-H322M lung 97.1% | HOP-62 NSCLC 44.7% | HOP-92 NSCLC 48.6% | NCI-H522 lung 18.3% | A549/ATCC NSCLC 75.6% | 786-0 renal 54.9% | COLO 205 colon 103% | DU-145 prostate 62.6% | K-562 leukemia 26.5% | MALME-3M melanoma 49.6% | MDA-MB-231 breast 43% | RXF 393 renal 60.1% | SF-268 CNS 52.2% | SF-295 CNS 29.6% | SF-539 CNS 43.8% | UACC-257 melanoma 69.4% | M14 melanoma 31.6%

COc1ccc(/C=C(\C#N)c2cc(OC)c3c(c2)OCO3)cc1
active: NCI-H522 lung -8.84% | COLO 205 colon -41% | DU-145 prostate -12.7% | K-562 leukemia 9.08% | SF-295 CNS 4.91% | SF-539 CNS 4.3%
inactive: NCI-H23 lung 37.5% | NCI-H226 lung 26.7% | NCI-H322M lung 44% | HOP-62 NSCLC 35.8% | HOP-92 NSCLC 43.6% | A549/ATCC NSCLC 15.4% | 786-0 renal 20% | MALME-3M melanoma 54.2% | MDA-MB-231 breast 10.4% | RXF 393 renal 21.4% | SF-268 CNS 26.9% | UACC-257 melanoma 84% | M14 melanoma 12.1%

CCN1C(=O)N(CC)C2C1NN=c1s/c(=C\c3cccnc3)c(=O)n12 (stereo not given)
active: NCI-H522 lung 8.92% | K-562 leukemia 9.64% | RXF 393 renal 0.531% | SF-539 CNS -13.3% | M14 melanoma 0.469%
inactive: NCI-H23 lung 44.5% | NCI-H226 lung 49.7% | NCI-H322M lung 47.3% | HOP-62 NSCLC 53.4% | HOP-92 NSCLC 101% | A549/ATCC NSCLC 27% | 786-0 renal 41.7% | COLO 205 colon 12.3% | DU-145 prostate 17% | MALME-3M melanoma 61.8% | MDA-MB-231 breast 46.5% | SF-268 CNS 49.4% | SF-295 CNS 11.9% | UACC-257 melanoma 68%

CCN(CC)CCOc1ccc(Cl)c(C)c1
inactive: NCI-H23 lung 91.6% | NCI-H226 lung 104% | NCI-H322M lung 103% | HOP-62 NSCLC 104% | HOP-92 NSCLC 85.7% | NCI-H522 lung 92.4% | A549/ATCC NSCLC 96.5% | 786-0 renal 99.6% | COLO 205 colon 103% | DU-145 prostate 107% | K-562 leukemia 111% | MALME-3M melanoma 94.4% | MDA-MB-231 breast 104% | RXF 393 renal 104% | SF-268 CNS 98% | SF-295 CNS 118% | SF-539 CNS 108% | UACC-257 melanoma 99.5% | M14 melanoma 103%

COc1cc2c(cc1O)CCN1C[C@@H](CC(C)C)[C@@H](O)C[C@@H]21
inactive: NCI-H23 lung 99.9% | NCI-H226 lung 96.6% | NCI-H322M lung 105% | HOP-62 NSCLC 93.5% | HOP-92 NSCLC 63.8% | NCI-H522 lung 93.6% | A549/ATCC NSCLC 107% | 786-0 renal 92% | COLO 205 colon 127% | DU-145 prostate 111% | K-562 leukemia 96% | MALME-3M melanoma 100% | MDA-MB-231 breast 103% | RXF 393 renal 107% | SF-268 CNS 107% | SF-295 CNS 97.4% | SF-539 CNS 96.7% | UACC-257 melanoma 99.5% | M14 melanoma 100%
